In the library only some 3.2% were active in any assay of this set; here they are far more common.
CaV13 ICDI inh: Primary screen for inhibitors of IQ motif and Ca2+-dependent inactivation inhibitor domain binding in CACNA1D, Förster resonance energy transfer in living cells, … | HEK cells, CFP/YFP FRET ICDI-IQ, plate reader, 10 min; percent FRET-ratio fall versus neutral wells | inhibition, % at 12.3 µM | 340,000 tested, 0.098% active | AID 743397;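 active = mean replicate inhibition of at least 30% and at least 1% of replicates passing that level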;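 also: 0% = median of the neutral control wells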
GSIS activator: GLuc luminescence reporter in INS-1E cells, primary screen for activators of glucose-dependent secretion of insulin; INS-1E GLuc reporter insulin secretion, 2-3 h; activation, % at 16.6 µM; 370,000 tested, 0.61% active; AID 743287;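 active = lowest replicate activation of at least 40%, so every replicate reaches that level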;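 also: 0% = median of neutral control wells and 100% = median of IBMX positive control wells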
ERAP1 HTS inh: inhibitors of human ERAP1 aminopeptidase. Q9NZ08. 340,000 tested, 0.15% active. AID 652197. recombinant ERAP1, Leu-AMC fluorescence, 60 min. inhibition, % at 10.7 µM;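 active = mean replicate inhibition of at least 30%, or all replicates individually reaching that 30% level; inactive = mean below 30% and not every replicate reaching it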;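 also: 0% = neutral control wells and 100% = L-leucinethiol positive control wells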
Target sequence (Q9NZ08 whole entry, looked up): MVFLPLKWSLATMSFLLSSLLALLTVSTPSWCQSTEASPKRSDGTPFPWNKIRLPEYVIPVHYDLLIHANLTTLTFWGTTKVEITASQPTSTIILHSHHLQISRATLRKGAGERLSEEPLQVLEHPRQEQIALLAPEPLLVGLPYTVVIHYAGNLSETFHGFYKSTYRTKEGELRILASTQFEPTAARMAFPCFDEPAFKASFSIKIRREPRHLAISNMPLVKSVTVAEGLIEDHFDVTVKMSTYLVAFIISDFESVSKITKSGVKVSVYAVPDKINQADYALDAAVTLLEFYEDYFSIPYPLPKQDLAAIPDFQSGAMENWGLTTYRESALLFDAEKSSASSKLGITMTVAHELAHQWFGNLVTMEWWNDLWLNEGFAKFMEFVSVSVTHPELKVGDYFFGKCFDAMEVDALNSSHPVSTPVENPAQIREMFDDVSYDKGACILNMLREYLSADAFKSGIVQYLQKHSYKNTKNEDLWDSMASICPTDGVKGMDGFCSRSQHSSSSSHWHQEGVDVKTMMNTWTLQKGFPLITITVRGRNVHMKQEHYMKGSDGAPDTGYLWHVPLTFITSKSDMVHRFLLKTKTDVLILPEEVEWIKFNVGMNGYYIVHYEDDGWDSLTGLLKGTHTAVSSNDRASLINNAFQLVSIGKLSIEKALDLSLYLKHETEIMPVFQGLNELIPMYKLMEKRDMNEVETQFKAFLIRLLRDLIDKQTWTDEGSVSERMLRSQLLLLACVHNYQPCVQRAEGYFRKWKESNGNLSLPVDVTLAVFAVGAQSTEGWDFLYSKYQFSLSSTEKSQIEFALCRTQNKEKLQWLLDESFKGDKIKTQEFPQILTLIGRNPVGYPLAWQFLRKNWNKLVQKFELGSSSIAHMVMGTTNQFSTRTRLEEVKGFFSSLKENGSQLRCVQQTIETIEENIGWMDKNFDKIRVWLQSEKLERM
PGC1a acetyl inh: PGC1a acetylation modulation, inhibitor mode; inhibition, % at 15.6 µM; 350,000 tested, 0.17% active; U2OS PGC1a acetylation, AlphaScreen anti-acetyl-lysine; with virally co-expressed GCN5 acetyltransferase;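 active = every replicate shows inhibition of at least 40%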;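 also: 0% = neutral control wells and 100% = positive control wells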
Ecoli rRNA inh: selective bacterial rRNA inhibition in E. coli | E. coli WT GFP vs humanized-ribosome RFP mutants, fluorescence, 24 h; active compounds read low; DMSO median 0, no signal -100 | AID 720706 | 350,000 tested, 1.6% active | GFP signal change (wild-type ribosome), % (no concentration beside the values);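 active = significant combined selectivity score with lowered wild-type GFP, culture density cut under 30%, mutant RFP and density less affected; inactive = any of these conditions unmet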
DENV2 CPE: protects cells from dengue virus 2 cytopathic effect | DENV2-infected cells, cytopathic effect rescue, plate reader | CPE inhibition, % at 9.99 µM | 350,000 tested, 1.7% active | AID 651640; in the data active = CPE inhibition above about 20%, passing the limit was not always enough; tested in BHK-21 cells;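 also: 0% = median of neutral control wells and 100% = median of positive control wells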
* hit, by the source's call; / = not tested or not shown.

SMILES | CaV13 ICDI inh | GSIS activator | ERAP1 HTS inh | PGC1a acetyl inh | Ecoli rRNA inh | DENV2 CPE
C[C@@H]1CN([C@H](C)CO)C(=O)c2cccc(NS(=O)(=O)c3cn(C)cn3)c2O[C@@H]1CN(C)C(=O)Nc1ccc(F)cc1 | / | 5.0 | -1.3 | -3.1 | -1.7 | -8.8
O=C(c1ccc(F)cc1)N1CC(=O)N2[C@H](CO)[C@@H](c3ccc(C#CC4CC4)cc3)[C@@H]2C1 | / | 1.1 | -0.4 | 4.1 | 12.6 | 8.8
O=C(C[C@@H]1CC[C@H]2[C@@H](COC[C@@H](O)CN2C(=O)Nc2ccccc2)O1)NCCCN1CCOCC1 | / | 11.7 | 2.6 | 5.8 | 0.3 | 0.9
O=C(COc1cc2oc(=O)c3c(c2cc1Cl)CCCC3)NCC1CCC(C(=O)O)CC1 (stereo unspecified) | -14.1 | 23.7 | -16.2 | -18.3 | -22.9* | -0.3
O=C1CCCC/C=C\C[C@H](CC(=O)N(CCO)Cc2ccccc2)C(=O)NC[C@H](c2ccccc2)O1 | -8.4 | -14.8 | 0.7 | / | -4.1 | 129.7*
NCC[C@@H]1CC[C@@H](NC(=O)C2CCCC2)[C@@H](CO)O1 | / | 16.3 | -1.2 | 0.5 | 2.7 | 36.0*
O=S(=O)(c1ccccc1)N1CCN(Cc2ccccc2C(F)(F)F)CC1 | -3.7 | / | / | -6.6 | / | /
C[C@@H]1CN([C@H](C)CO)C(=O)c2c(c3ccccc3n2C)-c2ccccc2CO[C@@H]1CN(C)C(=O)[C@H](C)c1ccccc1 | / | -34.0 | -5.1 | -132.5 | 1.7 | -11.8
CC(c1cccs1)N(Cc1ccco1)C(=S)Nc1ccccc1Cl (stereo unspecified) | -5.4 | 22.6 | / | -5.4 | -19.6* | 10.3
CN(C)c1ccc2c(c1)[C@H]1C[C@H](CC(=O)NCc3ccc(Oc4ccccc4)cc3)O[C@H](CO)[C@H]1O2 | / | 7.0 | -0.5 | -8.7 | -5.4 | 1.5
CCC(CC)C(=O)Nc1c(C(=O)N2CCN(c3ccccc3)CC2)oc2ccccc12 | -2.3 | -32.6 | -2.4 | / | -30.4* | -3.1
CC(C)NC(=O)N[C@H]1CC[C@H](CCNC(=O)C2CC2)O[C@@H]1CO | / | 2.4 | 1.8 | 0.0 | 2.8 | -2.2
Cc1c(CC(=O)O)c(=O)oc2c(C)c(OCc3ccccc3)ccc12 | -16.4 | 0.9 | -2.5 | 5.0 | -13.3 | 6.6
O=C(Cc1ccc(NC(=O)C2CCCN(C(=O)c3ccccc3)C2)cc1)Nc1cccc(C(=O)N2CCCCC2)c1 (stereo unspecified) | -3.7 | 79.4* | 0.0 | / | 5.9 | -6.6
C[C@@H]1CCCCO[C@H](CN(C)Cc2ccc(C(=O)Nc3ccccc3N)cc2)[C@H](C)CN([C@@H](C)CO)C(=O)c2cc(N(C)C)ccc2O1 | / | 18.2 | / | / | -1.7 | /
Cc1ccc(S(=O)(=O)N(C)C[C@H]2OCCCC[C@@H](C)Oc3ccc(NC(=O)NC(C)C)cc3C(=O)N([C@H](C)CO)C[C@@H]2C)cc1 | / | 0.1 | -1.1 | 5.0 | -7.3 | 72.4*
CCC(=O)c1ccc(OCC(=O)Nc2nc(C)cs2)cc1 | -5.2 | -7.4 | -0.2 | -0.9 | -26.9* | -8.3
CCCc1ccc(C(O)c2ncc(-c3cccc(F)c3)[nH]2)cc1 (stereo unspecified) | -6.5 | -12.7 | -0.4 | 42.6* | -61.4 | 0.6
C[C@@H]1CN([C@@H](C)CO)C(=O)Cc2cc(NC(=O)C3CCCCC3)ccc2O[C@H]1CN(C)C(=O)Nc1ccc(F)cc1 | / | -20.3 | / | -1.2 | -1.2 | -2.6
Cc1ccc(S(=O)(=O)N(C)C[C@@H]2OCCCC[C@H](C)Oc3ccc(NS(=O)(=O)c4c(C)noc4C)cc3C(=O)N([C@H](C)CO)C[C@H]2C)cc1 | / | 12.7 | -1.3 | 5.0 | 3.0 | 112.4*
CCCCC(NC(=O)Cc1c(C)c2cc3c(C)c(C)oc3c(C)c2oc1=O)C(=O)O (stereo unspecified) | -16.3 | 12.9 | -0.6 | -6.7 | -12.2 | 5.2
N#C[C@H]1N[C@H](CO)[C@@H]1c1ccc(-c2ccccc2F)cc1 | / | -5.8 | 0.8 | 1.9 | -2.2 | -13.9
CNC[C@@H]1Oc2ncc(C#Cc3ccccc3F)cc2C(=O)N([C@H](C)CO)C[C@@H]1C | / | 0.3 | / | -1.0 | 7.6 | /
CO[C@@H]1CN(C)C(=O)c2cc(NC(=O)c3cc(C)on3)ccc2OC[C@H](C)N(C(C)=O)C[C@@H]1C | / | 13.7 | 0.9 | 8.7 | 0.8 | -0.8
CCCN(C)C[C@H]1Oc2ncc(-c3cccnc3)cc2C(=O)N([C@@H](C)CO)C[C@H]1C | / | 17.1 | 0.1 | 1.6 | 2.2 | 8.0
SMILES | CaV13 ICDI inh | GSIS activator | ERAP1 HTS inh | PGC1a acetyl inh | Ecoli rRNA inh | DENV2 CPE
CC(C)NC(=O)Nc1ccc2c(c1)CC(=O)N([C@@H](C)CO)C[C@H](C)[C@H](CN(C)S(=O)(=O)c1cccs1)O2 | / | 4.1 | 1.5 | 3.5 | 1.9 | -6.8
CNC[C@H]1Oc2cc(C#Cc3ccc(OC)cc3)ccc2S(=O)(=O)N([C@@H](C)CO)C[C@@H]1C | / | 3.5 | -1.4 | -14.7 | 1.2 | 33.3*
Cc1ccc(S(=O)(=O)Nc2ccc3c(c2)CC(=O)N([C@H](C)CO)C[C@H](C)[C@H](CN(C)Cc2ccc(Oc4ccccc4)cc2)O3)cc1 | / | 0.5 | -2.8 | 0.5 | 0.8 | 49.8*
Cc1ccccc1NC(=S)N(Cc1ccco1)C(C)c1cccs1 (stereo unspecified) | -3.1 | 6.3 | / | -14.1 | -13.0 | /
CC1CCC(C(C)C)C(OC(=O)Cn2c(-c3ccc(Br)cc3)[n+](C)c3ccccc32)C1 (stereo unspecified) | 11.4 | 275.3* | 19.6 | -45.1 | -59.0 | -0.1
O=C(Cc1cccnc1)N[C@@H]1CC[C@@H](CCn2cc(Cc3ccccc3)nn2)O[C@H]1CO | / | 2.5 | 1.9 | 1.1 | 1.8 | 5.1
NC(=O)C1CCN(C(=O)CN(C2CCCCC2)S(=O)(=O)c2ccc(F)cc2)CC1 | -4.2 | -5.7 | -1.6 | 4.9 | -25.5* | 3.4
Cc1nn(-c2ccccc2)c(C)c1CN(C)C(=O)c1ccc(S(=O)(=O)NCc2ccco2)cc1 | -2.4 | -11.2 | -0.3 | / | -33.1* | -4.2
O=C(CN1c2ccccc2Sc2ccccc21)NNC(=S)Nc1ccc(Cl)cc1 | 4.2 | -17.3 | -1.6 | -5.1 | -47.7* | -1.9
Cc1noc(C)c1S(=O)(=O)Nc1ccccc1Oc1ccccc1 | -4.5 | -35.4 | 0.2 | / | -21.6* | 7.7
C[C@@H]1CN([C@@H](C)CO)C(=O)Cc2cc(NS(=O)(=O)c3ccc(Cl)cc3)ccc2O[C@@H]1CN(C)Cc1ccc(C(=O)O)cc1 | / | 11.9 | -1.2 | 9.3 | 1.8 | 8.0
C[C@@H]1CCCCO[C@H](CN(C)S(=O)(=O)c2ccccc2)[C@H](C)CN([C@@H](C)CO)C(=O)c2cc(NC(=O)Nc3ccc(C(F)(F)F)cc3)ccc2O1 | / | -3.2 | 2.8 | 3.2 | 2.0 | 22.7*
Cc1cc(C(=O)NC(C)CCC(C)C)c2ccccc2n1 (stereo unspecified) | -7.3 | 56.5* | -3.8 | / | 5.5 | -4.0
